CRFBP-R2 block – blocks CRF-induced signaling of the CRF-BP/CRF-R2 complex; AID 588475; 350,000 tested, 0.59% active; inhibition, % at 11.8 µM; HEK293 CRF-R2/CRF-BP, CRF-induced calcium fluorescence;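 active = inhibition of the ligand-induced calcium signal above about 50% at the single tested concentration, limit read from the data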
FAS TE block – inhibitors of human fatty acid synthase thioesterase domain; recombinant FAS-TE, OMFH fluorogenic substrate, fluorescence endpoint; P49327; 360,000 tested, 0.67% active; inhibition, % at 15 µM; AID 602261;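 active = compounds whose normalised, plate-corrected inhibition of enzyme fluorescence in the single-dose primary screen is 50% or more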;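 also: 0% = DMSO with enzyme and 100% = substrate without enzyme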
Myeloid diff MLP – compounds promoting myeloid differentiation | AID 624256 | 360,000 tested, 1% active | ER-HoxA9 myeloid progenitors, lysozyme-GFP differentiation, flow cytometry | calls only at 10 µM;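 active = normalized GFP-positive differentiation at or above the plate's own cutoff, the solvent-only control mean plus 3 SD; inconclusive = no clear call, values can overlap the other calls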;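 also: cells exposed to compound for four days before flow analysis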
NadD block – NadD (S. aureus) enzyme inhibition. purified NadD enzyme, colorimetric absorbance read-out. inhibition, % at 20 µM. AID 602399. 360,000 tested, 0.78% active; in the data active = inhibition above about 26%
CendR NRP1 mod – NRP-1/CendR interaction modulation. FAM-RPARPAR peptide binding to NRP-1, fluorescence polarization. AID 602438. 360,000 tested, 0.85% active. inhibition, % at 25 µM;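 active = inhibition or corrected inhibition above about 18%, plus a signal ratio from 0.5 to 1.5, limit read from the data, passing the limit was not always enough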
NadD inh conf – NadD (S. aureus) inhibition, single concentration confirmation. purified S. aureus NadD, colorimetric enzyme assay. 2,000 tested, 13% active. shares compounds with NadD block. inhibition, % at 20 µM; in the data active = inhibition mostly above about 42%, no sharp cut-off; inactive = mostly below about 42%
The depositor's hits bear a star; i = inactive; u = inconclusive; x = no result shown; + = active, no number; ! = not confirmed by another sample. Hits are enriched below; roughly 3.6% of the tested compounds scored in any of these assays.

SMILES | CRFBP-R2 block | FAS TE block | Myeloid diff MLP | NadD block | CendR NRP1 mod | NadD inh conf
N#CC(C(=O)NCCc1ccccc1)c1nc2ccccc2nc1N1CCCCC1 (stereo not given) | -14 | 22 | i | -4 | 127 | x
O=C(CN(C(=O)c1ccc(Cl)cc1Cl)N1C(=O)C2C3C=CC(C3)C2C1=O)c1ccc(F)cc1 (stereo not given) | -35 | 17 | i | -10 | -11 | x
CCc1cc(-c2nnn(-c3cc(C(C)C)ccc3C)c2CC)ccc1-c1cn(CCc2c[nH]c3ccccc23)nn1 | -10 | 20 | i | -2 | -14 | x
CC(Nc1cccc2ccccc12)C(=O)N/N=C/c1ccc([N+](=O)[O-])cc1 (stereo not given) | -55 | 31 | i | 14 | 2 | x
CCOc1ccc(-c2cccc(NS(=O)(=O)c3ccccc3[N+](=O)[O-])c2)nn1 | 3 | 11 | i | 3 | 1 | x
CC(C)C1C(=O)N(Cc2cn(CCC3OCCCO3)nn2)CCS(=O)(=O)N1Cc1ccc(-c2cccc(N(C)C)c2)cc1 (stereo not given) | -8 | 12 | i | 1 | 7 | x
Oc1ccc(C[C@H]2CNC(=S)N2C[C@H]2CCCN2C[C@H](Cc2ccccc2)N2C[C@H](Cc3ccc(O)cc3)N(CC3CCCCCC3)C2=S)cc1 | x | -57 | i | 43* | -5 | 14
C=C(C)[C@@H]1CCC2(C(=O)O)CC[C@]3(C)[C@H](CC[C@@H]4[C@@]5(C)CCC(=O)C(C)(C)[C@@H]5CC[C@]43C)[C@@H]12 (stereo not given in full) | 1 | 11 | i | 48* | -14 | 21
CC(C)n1c(CNC(=O)c2ccccc2F)nnc1SCC(=O)NC1CCCCC1 | 5 | -3 | i | 32* | -13 | 16
COc1ccc(-c2nn(-c3ccccc3)cc2C(=O)N/N=C/c2ccc([N+](=O)[O-])o2)cc1 | -19 | -5 | i | 31* | -9 | 7
S=c1[nH]nc(-c2ccccn2)n1/N=C/c1c(Cl)cccc1Cl | -11 | 3 | i | 9 | -1 | x
O=C(O)Cc1sc(N/N=C\c2ccccc2)nc1-c1ccccc1 | 1 | -14 | i | 47* | -72 | 55*
COc1cccc(C(C(=O)NCc2ccccc2)N2CCN(C(=O)C3CCCO3)CC2)c1OC (stereo not given) | x | x | i | x | -9 | x
Nc1ccc(Cc2ccc(N)c(O)c2)cc1O | 7 | -6 | i | 37* | -58 | 25
CCOC(=O)CC1(CC)Oc2ccccc2N1S(=O)(=O)c1ccc(C)cc1 (stereo not given) | x | x | i | x | -3 | x
Cc1cc(-c2csc(N)n2)c(C)n1CCC(C)C | 0 | -154 | i | 34* | -11 | 11
COc1ccccc1CCNC(=O)C(=O)NCC1CCCN1S(=O)(=O)c1ccccc1 (stereo not given) | -6 | 4 | i | -5 | -2 | x
O=C(c1cnc(Cl)c(Cl)c1)N1CCN(S(=O)(=O)c2cccs2)CC1 | 13 | -10 | i | 0 | -4 | x
O=C1c2ccccc2S(=O)(=O)c2cc(C(=O)N3CCN(c4ccccc4)CC3)ccc21 | 1 | 20 | i | -9 | -2 | x
COc1ccc(N(C(=O)c2snc(C(N)=O)c2N)C(CC(C)C)C(=O)NCC2CCCO2)cc1 (stereo not given) | 2 | 1 | i | 1 | -4 | x
O=C1c2ccc(-c3ccc(F)cc3OCc3ccccc3)cc2S(=O)(=O)c2cccc(C(=O)N3CCN(c4ncc(Cl)cc4Cl)CC3)c21 | -6 | 17 | i | 61* | 4 | 21
Cc1c2ccncc2cc2c1[nH]c1ccccc12 | -61 | -29 | u | 0 | -64 | x
Oc1ccc(C[C@H]2CN([C@@H](Cc3cccc(O)c3)CN3CCC[C@@H]3CN3C(=S)NC[C@@H]3Cc3ccccc3)C(=S)N2CC2CCCCC2)cc1 | x | -81 | + | 44* | -4 | 33
O=C(NCC1CCCO1)c1ccc(NC(=O)c2cc(F)c(F)cc2Cl)cc1 (stereo not given) | -9 | -2 | i | 1 | 3 | x
CC1(C(=O)NS(=O)(=O)c2ccc(Cl)s2)CCN1C(=O)C1(c2ccccc2)CCCC1 (stereo not given) | x | -10 | i | 1 | 2 | x
SMILES | CRFBP-R2 block | FAS TE block | Myeloid diff MLP | NadD block | CendR NRP1 mod | NadD inh conf
Nc1nonc1-c1nc2ccccc2n1CC(=O)N/N=C\c1ccc(-c2ccc(Cl)cc2)o1 | 0 | -5 | i | 42* | -17 | 9
CCc1ccc2[nH]c(=O)c(C3C(C#N)=C(N)Oc4c3ccc3cccnc43)cc2c1 (stereo not given) | -66 | 20 | i | 38* | 2 | 9
CC(C)C[C@H]1CNC(=S)N1C[C@H]1CCCN1C[C@H](Cc1ccccc1)N1C[C@H](Cc2ccc(O)cc2)N(CC2CCCCCC2)C1=S | x | -102 | + | 42* | 0 | -12
CC(C)C(=O)Nc1c(-c2cccs2)c(=O)c2ccccc2n1C | 0 | -11 | i | -1 | -4 | x
COc1ccc(S(=O)(=O)NCc2cccnc2)cc1NC(=O)c1ccccc1C | 11 | 2 | i | 83* | -92 | 38
O=C(N/N=C/c1ccc([N+](=O)[O-])o1)c1cc(-c2cccc(Br)c2)nc2ccccc12 | -24 | 12 | i | 72* | -10 | 3
CCOC(=O)c1sc(NC(=O)c2cc(-c3ccc(C)cc3)nc3ccccc23)c(C#N)c1C | 17 | 27 | i | 42* | -16 | 11
COc1ccc(Cn2c(SCc3cc(C)ccc3C)nc3cc(OC)c(OC)cc3c2=N)cc1 | -30 | 38 | u | 39* | -10 | -18
COc1ccc(Sc2nc(-c3ccccc3)ncc2C(=O)O)cc1 | 6 | 0 | i | -3 | 2 | x
CN(C)S(=O)(=O)c1cccc(-c2nn(-c3ccccc3)cc2/C=C(\C#N)c2nc3ccccc3[nH]2)c1 | -22 | 44 | u | 37* | -43 | 30
O=C1NC[C@H](Cc2ccc(O)cc2)N(C[C@@H]2CCCN2C[C@H](Cc2ccc(O)cc2)N2C[C@H](Cc3ccccc3)N(CCc3ccccc3)C(=O)C2=O)C1=O | x | 3 | i | 17 | -7 | x
CN1CCN(C(=O)c2ccc(CNS(=O)(=O)c3cccc(Cl)c3)cc2)CC1 | -20 | -6 | i | -4 | 8 | x
COc1ccc(N2CCCC2=O)cc1S(=O)(=O)N1CCOCC1 | -4 | -12 | i | -10 | -2 | x
COc1cccc(C2C3=C(N=c4s/c(=C\c5cccc(O)c5)c(=O)n42)c2ccccc2CC3)c1OC (stereo not given) | -14 | 28 | i | 40* | -35 | 11
COc1cc2nc(SCc3ccc(C(F)(F)F)cc3)n(Cc3cccs3)c(=N)c2cc1OC | 1 | 16 | i | 8 | -1 | x
Clc1ccc(/C=N/NC2=Nc3cccc4cccc2c34)cc1 | -5 | -1 | + | 30* | -90 | 17
O=C(O)CC/C(=C/c1cccc(NC(=O)c2ccccc2Cl)c1)c1nc2ccccc2s1 | 3 | -7 | i | 47* | -37 | 40
Cc1cccc(Nc2c([N+](=O)[O-])ccc3nonc23)c1 | 6 | 0 | i | -1 | -2 | x
O=C(NCc1ccc(F)cc1)c1cc(C2CCCN(C(=O)c3ccccn3)C2)on1 (stereo not given) | x | -12 | i | 2 | 0 | x
O=C(COC(=O)c1sc2ccccc2c1Cl)Nc1ncc(Cl)cc1Cl | -11 | -2 | i | 13 | -17 | x

Bioassay records as filed in PubChem.
